Assay outcomes from PubChem BioAssay.
POLK inh – qHTS for Inhibitors of Polymerase Kappa. DNA polymerase kappa (Homo sapiens), Q9UBT6. purified Pol kappa, fluorescent DNA synthesis assay, 10 min. Potency, µM (doses to about 107 µM), without a hit: at the top dose activity, negative = inhibition, most hits filed as inhibitors. hit rate 0.53% among 400,000. AID 588579, 2011; also: potency is read from the fitted curve at half-maximal effect; % is scaled to controls: 0 for no effect and ±100 for the full control effect
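Fluorescent qHTS in 1536-well format: enzyme (10 nM) and compound sat 15 min at room temperature before 50 nM substrate (final) was added. Signal taken at 0 and 10 min; no-enzyme buffer wells were negative controls.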
PI5P4K alpha inh – qHTS for Inhibitors of phosphatidylinositol 5-phosphate 4-kinase (PI5P4K); max response, %; PI5P4Kalpha enzyme, ADP-Glo luminescence, 60 min; hits give low values; hit rate 1.2% among 330,000; Phosphatidylinositol 5-phosphate 4-kinase type-2 alpha (Homo sapiens), P48426; active = max response of -50% or lower; inconclusive = between -30% and -50%; inactive = -30% or higher; also: value at the top dose of about 77 µM; % is scaled to controls: 0 for no effect and ±100 for the full control effect
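ADP-Glo luminescence end-point after a 60 min room-temperature kinase reaction. PI5P4Kalpha and substrate in HEPES pH 7.4 buffer with EGTA, 0.1% CHAPS and 5% DMSO; ATP at 5 microM final.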
POLI inh – qHTS for Inhibitors of Polymerase Iota; hit rate 1% among 390,000; Potency, µM (highest dose often 115 µM), inactives show top-dose activity, negative = inhibition, actives largely listed as inhibitors; Pol iota fluorescent replication assay, 10 min; AID 588590, 2011; DNA polymerase iota (Homo sapiens), Q9UNA4; also: potency is read from the fitted curve at half-maximal effect
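Fluorescent replication assay read twice, at 0 min and 10 min after adding 50 nM (final) substrate. Enzyme (10 nM) and compounds were first incubated 15 min at room temperature; enzyme-free buffer wells were negative controls.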
WRN helicase inh – qHTS for Inhibitors of WRN Helicase. Bifunctional 3'-5' exonuclease/ATP-dependent helicase WRN (Homo sapiens), Q14191. WRN helicase unwinding, fluorescent forked duplex, kinetic. Potency, µM (titrated, usually from 114 µM), without a hit: at the top dose activity change, negative = inhibition, most hits filed as inhibitors. hit rate 0.46% among 360,000. AID 651768, 2012; also: potency is read from the fitted curve at half-maximal effect; % is scaled to controls: 0 for no effect and ±100 for the full control effect; nearly all actives have a fitted effect of over 55% in size
Target sequence (Q14191 whole entry, looked up): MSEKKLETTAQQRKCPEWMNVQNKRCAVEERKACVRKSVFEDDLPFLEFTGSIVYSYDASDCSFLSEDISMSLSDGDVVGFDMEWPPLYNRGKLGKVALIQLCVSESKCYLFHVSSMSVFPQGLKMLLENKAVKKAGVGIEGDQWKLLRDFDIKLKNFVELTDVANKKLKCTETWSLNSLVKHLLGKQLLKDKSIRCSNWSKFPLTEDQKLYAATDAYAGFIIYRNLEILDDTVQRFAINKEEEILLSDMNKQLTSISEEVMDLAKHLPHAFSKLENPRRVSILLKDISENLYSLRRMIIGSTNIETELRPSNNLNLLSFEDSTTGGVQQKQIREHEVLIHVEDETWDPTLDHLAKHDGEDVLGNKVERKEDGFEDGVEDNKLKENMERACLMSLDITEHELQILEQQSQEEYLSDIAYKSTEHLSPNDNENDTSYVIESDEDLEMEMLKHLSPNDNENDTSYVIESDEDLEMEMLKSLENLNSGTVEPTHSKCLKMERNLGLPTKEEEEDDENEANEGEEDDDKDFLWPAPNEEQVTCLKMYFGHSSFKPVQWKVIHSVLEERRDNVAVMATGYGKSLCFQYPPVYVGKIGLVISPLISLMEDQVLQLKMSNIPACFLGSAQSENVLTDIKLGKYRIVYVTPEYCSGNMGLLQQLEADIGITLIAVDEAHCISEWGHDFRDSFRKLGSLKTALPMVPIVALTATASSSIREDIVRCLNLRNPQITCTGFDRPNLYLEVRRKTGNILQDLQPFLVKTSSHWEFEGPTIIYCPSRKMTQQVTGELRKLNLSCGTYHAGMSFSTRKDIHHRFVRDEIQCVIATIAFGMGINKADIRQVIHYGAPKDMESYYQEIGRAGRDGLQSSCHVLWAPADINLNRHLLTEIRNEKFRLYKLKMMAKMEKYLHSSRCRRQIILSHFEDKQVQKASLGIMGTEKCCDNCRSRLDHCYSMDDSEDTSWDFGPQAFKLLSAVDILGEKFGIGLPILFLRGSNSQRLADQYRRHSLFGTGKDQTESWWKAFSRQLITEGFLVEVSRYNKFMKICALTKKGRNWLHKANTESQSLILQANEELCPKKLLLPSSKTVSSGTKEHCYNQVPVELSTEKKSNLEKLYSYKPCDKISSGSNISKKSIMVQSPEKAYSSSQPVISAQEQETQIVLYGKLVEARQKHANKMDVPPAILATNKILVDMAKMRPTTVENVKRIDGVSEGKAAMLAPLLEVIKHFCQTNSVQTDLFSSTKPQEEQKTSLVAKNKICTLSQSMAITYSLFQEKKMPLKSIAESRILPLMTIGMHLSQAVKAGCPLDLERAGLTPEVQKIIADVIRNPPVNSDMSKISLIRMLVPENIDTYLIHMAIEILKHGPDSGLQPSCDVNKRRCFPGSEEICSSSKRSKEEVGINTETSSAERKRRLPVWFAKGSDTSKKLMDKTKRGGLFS
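Enzyme (20 nM final) and test compound sit together 15 min at room temperature before substrate addition. Substrate is a single-forked duplex oligonucleotide (100 nM) labelled with fluorophore and quencher, with 2 mM ATP; helicase unwinding raises red fluorescence, read kinetically.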
POLH inh – qHTS for Inhibitors of Polymerase Eta. DNA polymerase eta (Homo sapiens), Q9Y253. recombinant Pol eta, fluorescent DNA replication assay. Potency, µM (doses to about 114 µM), for inactives: at the top dose activity change, negative = inhibition, most hits filed as inhibitors. hit rate 1.2% among 390,000; also: potency is read from the fitted curve at half-maximal effect; % is scaled to controls: 0 for no effect and ±100 for the full control effect
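Pol eta at 10 nM preincubated with compounds 15 min at room temperature; reaction started with fluorescent substrate (50 nM final) and read kinetically at 0 and 10 min.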
POLB inh – qHTS Assay for Inhibitors of DNA Polymerase Beta. P06746. Pol beta primer extension/strand displacement, fluorescence kinetic. Potency, µM (top dose mostly 114 µM), for inactives: top-dose activity change, negative = inhibition, usual class: inhibitors. hit rate 1.3% among 340,000. AID 485314, 2010; also: potency is read from the fitted curve at half-maximal effect; % is scaled to controls: 0 for no effect and ±100 for the full control effect
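10 nM enzyme + cpd, 15 min RT; start with substrate 50 nM final; read 0 min and after 10 min RT. Corrected, normalized data; 4-parameter Hill curve fit.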
The depositor's hits bear a star; u = inconclusive; x = no result shown; [ ] = remark or other dose. Shown are actives, neighbours in structure and some others; about 2.8% of the full set was active somewhere. Unless noted, calls follow the shape of the dose curve; as a rule, active = well fitted curve in the direction sought with a large enough effect; inconclusive = small, poorly fitted or top-dose-only effect, or another doubt; inactive = no such curve, though single readings can be large; an effect the other way counts as inactive or inconclusive.

SMILES	POLK inh	PI5P4K alpha inh	POLI inh	WRN helicase inh	POLH inh	POLB inh
Cc1cc(C)c2c(n1)nn1c(C)c(CCC(=O)Nc3cccc(C)c3C)c(C)nc21	-1.6%	x	-22.5%	x	8.4%	27.9%
c1ccc2c(c1)oc1c(-c3cccc4nccn34)cccc12	x	0.3	x	-1.6%	x	x
COc1ccccc1OCCCSc1nc(-c2ccc(C(C)(C)C)cc2)nc2cc(=O)[nH]n12	u	x	u	x	79.4µM*	u
COC/C=C/C1=CC2=CC(=O)C(C)(OC(=O)c3cnc4ccccc4n3)C(=O)C2=CN1Cc1ccc(OC)cc1 (centres undefined)	u	-14.8	u	-15.7%[57.1 µM]	28.2µM*	39.8µM*
Cc1cccn2c(=O)c3cc(C(=O)NCCc4ccc(S(N)(=O)=O)cc4)n(C)c3nc12	-31.3%	x	-27.1%	x	79.4µM*	u
COc1c2c(c(C)c3c1C(=O)OC3)O[C@@]1(C)CC[C@@]3(O)C(C)(C)OC(=O)CC[C@]3(C)[C@H]1C2	-37.1%	-18.4	u	-6.4%[11.6 µM]	44.7µM*	u
CCOC(=O)c1ccc(N2C(=O)c3[nH]nc(-c4ccc(OC)cc4)c3C2c2ccc(C)cc2)cc1 (centres undefined)	-10.6%	x	18.7%	x	-21.2%	0.0%
C=CCC1=C/C(=C\c2c(N)n3nc(CC(=O)N4CCCC4)sc3nc2=O)C=C(OC)C1=O	-7.6%	-1.2	18.1%	2.4%	10.9%	8.4%
CCCc1ccc(C(=O)NNC(=O)c2ccc(Cl)cc2)cc1	-28.3%	2.2	u	-23.3%	u	31.6µM*
COc1ccc(C(CC(=O)N2CCOCC2)c2c(OC)cc(OC)c3ccc(=O)oc23)cc1 (centres undefined)	u	-0.6	u	-3.7%[11.6 µM]	u	u
COc1cccc(C(O)c2nc(-c3cccc(F)c3)cs2)c1 (centres undefined)	x	16.2	x	-8.1%	x	x
C=C(C)Cn1c(=O)c2c(nc3n2CCN3c2cc(C)cc(C)c2)n(C)c1=O	-5.8%	x	79.4µM*	x	-9.2%	-13.1%
CN(C)c1ccc(C=C2c3ccccc3-c3ccccc32)cc1	-20.7%	x	1.6%	x	x	x
O=c1c([N+](=O)[O-])c(O)c2cccc3c2n1CCC3	u	-26.8	-86.0%	-11.9%[11.6 µM]	50.1µM*	35.5µM*
COc1ccccc1/C=N/NC(=O)c1ccc(NC(=O)c2cccc([N+](=O)[O-])c2)cc1	x	x	x	x	x	3.3%
Cc1ccc(C(=O)N/N=C\C2CC=CCC2)cc1[N+](=O)[O-] (centres undefined)	1.1%	-7.3	28.9%	9.3%	89.1µM*	29.5%
CCCn1c(-c2ccc(OC)cc2)nc2c(=O)n(C)c(=O)[nH]c21	-3.0%	-51.0*	8.4%	0.9%	-20.4%	0.1%
CCOc1ccc(-c2cc(C)n3nc(C(=O)Nc4cc(Cl)ccc4O)cc3n2)cc1	-69.3%	x	79.4µM*	x	u	7.08µM*
O=c1cc(CSc2ccc(Cl)cc2)[nH]c2[nH]n(-c3ccccc3)c(=O)c12	u	u	u	-20.3%	-16.3%	39.8µM*
Fc1cccc2sc(Nc3nnc(-c4ccco4)o3)nc12	-27.9%	-19.4	u	u	u	17.8µM*
CC1CCCCN1CCCNC(=O)c1ccc2c(c1)sc1nc(-c3ccc(F)cc3)cn12 (centres undefined)	-33.1%	x	0.8%	x	-17.4%	-20.4%
c1cc2c3c(cccc3c1)C(N1CCOCC1)=N2	-11.3%	2.0	65.6%	-1.5%	-3.6%	-13.5%
Cc1[nH]n(-c2ccccc2)c(=O)c1C(c1ccc(O)c([N+](=O)[O-])c1)c1c(C)[nH]n(-c2ccccc2)c1=O	-32.3%	-25.4	u	u	28.2µM*	x
O=C(N/N=C/c1cn(-c2ccccc2)nc1-c1cc2ccccc2o1)c1ccncc1	-6.5%	u	7.3%	-1.2%	-7.3%	-1.3%
CC/C(C)=N/Nc1nc(-c2cc3cccc(OC)c3oc2=O)cs1	u	-60.2*	50.1µM*	u	50.1µM*	-14.9%
SMILES	POLK inh	PI5P4K alpha inh	POLI inh	WRN helicase inh	POLH inh	POLB inh
Cc1ccccc1OCC(=O)NCC(=O)N/N=C/c1ccc(Br)o1	-5.1%	-6.2	-11.4%	-24.9%	25.1µM*	u
COC(=O)c1cccc(-n2sc3ccccc3c2=O)c1	-4.5%	-96.5*	u	0.3%	-0.5%	x
CCOC(=O)[C@@]12C[C@@H]1/C(=N/O)c1ccccc1O2	-11.4%[19.4 µM]	x	x	x	x	x
S=c1[nH]nc(-c2ccccc2Cl)n1/N=C/C=C/c1ccco1	79.4µM*	-60.4*	u	u	50.1µM*	20µM*
CCC(=O)Nc1ccc(C(=O)Cn2ncc(Cl)c(Cl)c2=O)cc1	u	-55.7*	u	-5.9%[11.6 µM]	u	u
COc1cccc(CNc2nc(NCC3CC3)nc3ccsc23)c1	x	-23.5	x	-6.3%	x	x
Cc1ccc(CNC(=O)c2ccc(-n3c(C)cc4c3CCCC4)cc2)cc1	-5.2%	x	-6.6%	x	-11.2%	13.1%
CCc1ccc(NCc2cc3ccc(OC)cc3n(CC(=O)Nc3ccc(C)c(Cl)c3)c2=O)cc1	11.8%	x	21.4%	x	-14.2%	29.5%
COc1ccc(N2CCN(C(=O)C3CCCN(S(=O)(=O)c4c(C)noc4C)C3)CC2)cc1 (centres undefined)	0.1%	-10.1	30.6%	-4.6%	-9.2%	u
COc1ccc(OC)c(CCNC(=O)Cn2sc3nc(C)cc(C)c3c2=O)c1	x	x	x	x	x	5.0%
Cc1ccccc1CCNC(=O)c1ccc(Cn2c(=O)c3cccn3c3cccnc32)cc1	3.4%	x	u	x	89.1µM*	u
O=C(COc1ccccc1C(=O)Nc1ccccc1)Nc1ccccc1-c1ccccc1	-7.4%	x	u	x	x	x
CC(C)N(C(=O)COC(=O)[C@@H]1CC(O)CN1S(=O)(=O)c1ccc(C(C)(C)C)cc1)C(C)C (some centres undefined)	4.0%	2.8	14.0%	4.7%	-6.9%	-2.6%
COc1cccc(N=c2oc3c(C)ncc(CO)c3cc2C(=O)Nc2ccccc2OC)c1	x	x	x	x	x	0.3%
COc1cc(/C=N/NC(=O)c2ccc3c(c2)OCCO3)cc(Br)c1O	3.5%	-4.9	-1.3%	-13.2%	-17.5%	6.5%
O=S(=O)(N=C1C=CC(=NS(=O)(=O)c2ccccc2)c2ccccc21)c1ccccc1	x	-26.2	x	6.5%	50.1µM*	x
c1coc(-c2nc3cc4ccccc4cc3nc2-c2ccco2)c1	39.8µM*	x	8.91µM*	x	x	x
COC(=O)c1ccccc1Nc1ccccc1	-4.6%	x	1.7%	2.8%	-13.8%	10.9%
CCc1ccc(NC(=O)CC2C(=O)N(c3ccc(Cl)cc3)C(=O)N2Cc2ccco2)cc1 (centres undefined)	-23.0%	x	1.4%	x	-16.7%	-9.6%
N#CC1=C(N)SC(N)=C(C#N)C1Cc1ccccc1	-14.2%	-51.6*	-10.1%	-21.0%	-16.7%	3.9%
